# Assay outcomes deposited in PubChem BioAssay by National Center for Advancing Translational Sciences (NCATS).
# Pf growth 48h = Primary qHTS for delayed death inhibitors of the malarial parasite plastid, 48 hour incubation; P. falciparum luciferase growth in erythrocytes, 48 h; Potency, µM (titrated, usually from 28.7 µM), inactives show at the highest dose activity change, negative = inhibition, hits mostly inhibitors; 310,000 tested, 5.9% active; AID 504832, 2011; note: potency is the fitted concentration of half-maximal effect; % is set by controls: 0 for no effect and ±100 for the full control effect
#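 Erythrocytes infected with P. falciparum carrying an integrated firefly luciferase reporter (2% hematocrit, 0.1% parasitemia final) were exposed to compounds in RPMI 1640 with 0.5% Albumax at 37 C, 5% CO2. Growth inhibition was scored as reduced luminescence.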
# SARS PLpro yeast = qHTS of Yeast-based Assay for SARS-CoV PLP; S. cerevisiae expressing SARS-CoV PLpro, growth rescue; Potency, µM (top dose mostly 32.9 µM), inactives show at the top dose activity, positive = growth rescue, actives largely listed as activators; 330,000 tested, 0.19% active; AID 485353, 2010; calls by dose curve; note: potency is the fitted concentration of half-maximal effect; 0% is about no effect; nearly all actives have a fitted effect of over 55% in size
# Pf growth 96h = Primary qHTS for delayed death inhibitors of the malarial parasite plastid, 96 hour incubation. P. falciparum luciferase reporter growth, 96 h. 320,000 tested, 6.9% active. AID 504834, 2011. Potency, µM (titrated, usually from 28.7 µM), for the others: at the highest dose activity change, negative = inhibition, most hits filed as inhibitors; note: potency is the fitted concentration of half-maximal effect; % is set by controls: 0 for no effect and ±100 for the full control effect
#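 P. falciparum expressing integrated firefly luciferase, in erythrocytes at 2% hematocrit, 0.05% parasitemia, incubated with compounds 96 h at 37 C, 5% CO2. Growth inhibition read as loss of luminescence; two-generation exposure targets delayed-death apicoplast inhibitors.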
# Shiga inhibitor = A qHTS for Small Molecule Inhibitors of Shiga Toxin; inhibition, % at 38.7 µM; Vero cells, Shiga toxin protein synthesis inhibition reporter; 290,000 tested, 9.2% active; in the data active = inhibition mostly above about 28%, no sharp cut-off; inactive = mostly below about 43%; note: 0% is about no effect
# Cycloheximide cs = Cycloheximide Counterscreen for Small Molecule Inhibitors of Shiga Toxin; max response, %; cell reporter, cycloheximide protein synthesis inhibition counterscreen; 300,000 tested, 12% active; AID 2314, 2010; in the data active = max response mostly above about 13%, no sharp cut-off; inactive = mostly below about 14%; note: read at 38.3 µM for the half of the compounds with a filed dose; 0% is about no effect
# NS1 function inh = qHTS Assay for Inhibitors of Influenza NS1 Protein Function | Potency, µM (series often up to 46.1 µM), without a hit: at the top dose activity, positive = more growth | 270,000 tested, 0.4% active | AID 2326, 2010; calls by dose curve; note: potency is the fitted concentration of half-maximal effect; actives are rising curves; nearly all actives have a fitted effect of over 50% in size
#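 Recovery from NS1-induced slow growth read by OD600 in budding yeast switched to galactose assay medium (pH 6.0, -URA) at 1:100 dilution. Compound 23 nl per well; the matching strain lacking NS1 serves as control.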
# Numbers without * were called inactive; i = inactive; ? = inconclusive; . = no result shown; [ ] = another dose, or the depositor's remark. In the library only some 21% were active in any assay of this set; here they are far more common. Unless noted, calls come from the whole dose curve; as a rule, active = well fitted inhibition curve with a large enough effect; inconclusive = small, poorly fitted or top-dose-only effect, or another doubt; inactive = no such curve, though single readings can be large or run the other way.
SMILES,Pf growth 48h,SARS PLpro yeast,Pf growth 96h,Shiga inhibitor,Cycloheximide cs,NS1 function inh
CCOC(=O)CNC(=O)CSc1ncnc2c1cnn2-c1ccc(Cl)cc1,18%,8%,.,-4,-3,-4%
COc1ccc2cc(CN(CC3CCCO3)S(=O)(=O)c3ccccc3)c(=O)[nH]c2c1 (stereo not drawn),-16%,-3%,.,4,3,-8%
CCOc1ccc(CN(C)C(=O)CNC(=O)C2CCCCC2)cc1OC,?,10%,?,-7,4,12%
COc1cc2cc(CN(CCc3ccccc3C)C(=S)NCCCN3CCOCC3)c(=O)[nH]c2cc1OC,7.4µM*,0%,322%,-7,-1,9%
COC(=O)[C@@]1(C)[C@H]2C(=O)N(C)C(=O)[C@H]2[C@H]2CN=C(SC)N21,.,14%,.,.,.,.
CCN(CC)COC(=S)S,.,.,.,.,.,-20%
COC(=O)C1CCN(C(=O)c2sc3nc(-c4ccc(F)cc4)cn3c2C)CC1,-27%,-1%,?,37*,16*,-9%
CCCCNC(=S)NNC(=O)c1ccoc1C,14%,0%,77%,50,19*,-9%
CCC(=O)c1ccc(/C=C/c2nc3ccccc3n2C)o1,i,-10%,?,67*,30*,.
COC(=O)c1oc2ccc(Cl)cc2c1N,61%,-8%,?,99*,22*,-15%
CC1(C)OC2CC3C4CC(F)C5=CC(=O)C=CC5(C)C4(F)C(O)CC3(C)C2(C(=O)CO)O1 (stereo not drawn),?,0%,5.9µM*,16,5,-4%
O=C(NNC(=O)c1ccc(Br)s1)NC1CCCCC1,-3%,3%,5%,-2,-1,5%
CN(C)S(=O)(=O)Oc1ccsc1C(=O)Nc1ccc(C(F)(F)F)cc1,0%,-2%,-10%,3,0,-2%
CCc1nn(CC(=O)NCCN2CCN(C)CC2)c(=O)c2cc3c(OC)cccc3n12,-34%,4%,?,-6,4,14%
C/C(=N\NC(=O)c1cccc(S(=O)(=O)Nc2ccccc2Cl)c1)c1ccc(-n2ccnc2)cc1,1%,7%,.,-20,-2,-10%
c1nnc(NC2=NCCCCC2)s1,31%,-3%,5.9µM*,32,22*,3%
CC(SC1=Nc2ccccc2C2CC=NN12)C(=O)NC1(C#N)CCCCC1 (stereo not drawn),?,0%,8.3µM*,.,.,.
O=C(/C=C/c1ccccc1)NC(=S)Nc1ccc2c3c(cccc13)CC2,25%,-7%,17%,-3,-4,25%
COC(=O)Cc1c(OC)ccn(CCc2c[nH]c3ccccc23)c1=O,195%,-1%,460%,103*,34*,.
CC(=O)Nc1ccc(OCC(O)CN2C(C)CCCC2C)cc1 (stereo not drawn),22%,10%,52%,-3,20*,4%
Cc1cc(C)cc(C(=O)Nc2nc3ccccc3[nH]2)c1,?,-3%,?,121*,35*,-53%
Cc1ccc(C)c(NC(=S)NNC(=O)c2csc(C)c2C)c1,15%,-7%,30%,22*,18*,20%
O=[N+]([O-])c1ccc(N2CCN(S(=O)(=O)c3ccccc3)CC2)cc1NCc1cccnc1,9.3µM*,0%,-1%,-4,-1,14%
O=C(NCc1ccc2c(c1)OCO2)c1cccc([N+](=O)[O-])c1,16%,-5%,10%,-5,1,2%
O=c1c2ccccc2c(C=Nc2ccccc2O)c(O)n1-c1nccs1,13µM*,-2%,?,16,0,-7%
CCCCN1C(=O)C2NN=C(C(=O)OC)C2C1=O (stereo not drawn),.,-3%,-7%,5,-1,-7%
Cc1cccc(NC(=O)COc2ccc(Br)cc2)n1,28%,-18%,26%,72*,62*,-19%
COc1ccc2[nH]c(C(=O)O)c(CCC(=O)O)c2c1,1%,-3%,?,-14,-3,19%
CCn1c(CSc2nnc(-c3ccc4c(c3)OCO4)o2)nc2cc(S(=O)(=O)N(C)C)ccc21,?,-1%,.,5,3,17%
